An excerpt weighted towards active compounds, which were near 2.8% of everything screened.
JMJD2C inh – inhibitors of human GASC-1 (JMJD2C) demethylase. inhibition, % at 2.35 µM. GST-JMJD2C(1-420) H3K9me3 demethylation, DELFIA europium. 0.069% of 330,000 active;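 active = more than half of a compound's replicate wells show inhibition beyond 50%, single wells judged on their own value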;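 note: signal counts dimethyl H3K9 product captured on neutravidin plate; 0% = median of DMSO wells and 100% = 0.3 times that DMSO median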
Rev-erbA mod – Rev-erb alpha (human) modulation; 0.79% of 370,000 active; activity, % at 10 µM; P20393; Rev-erbα–FITC-DNA binding, fluorescence polarization, 90 min;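 active = activity above about 14%, limit read from the data; passing the limit was not always enough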;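 note: 0% = DMSO wells with 35 nM protein and 100% = DMSO wells with 750 nM protein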
PP1 counter – blocks human PP1-alpha phosphatase, a PP5 counter-screen | purified PP1alpha, OMFP fluorescence | 0.9% of 320,000 active | AID 2235 | P62136 | inhibition, % at 6.7 µM;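 active = inhibition above the mean inhibition of all tested compounds plus 3 SD, computed separately for each screening campaign, cut at about 15% in these data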
Target sequence (P62136 whole entry, looked up): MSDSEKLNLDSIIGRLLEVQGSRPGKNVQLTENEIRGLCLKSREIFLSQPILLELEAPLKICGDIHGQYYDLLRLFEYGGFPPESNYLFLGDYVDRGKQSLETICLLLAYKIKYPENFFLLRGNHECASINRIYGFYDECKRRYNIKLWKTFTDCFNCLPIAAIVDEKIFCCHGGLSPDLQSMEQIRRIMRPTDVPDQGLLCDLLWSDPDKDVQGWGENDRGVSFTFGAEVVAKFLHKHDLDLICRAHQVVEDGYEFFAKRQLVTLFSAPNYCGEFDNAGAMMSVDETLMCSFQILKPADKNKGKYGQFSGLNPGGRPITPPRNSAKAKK
PP5 inh – PP5 (human) phosphatase inhibition | P53041 | purified PP5c, OMFP substrate fluorescence | inhibition, % at 6.7 µM | 0.18% of 320,000 active | AID 1987;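 active = inhibition above the campaign's mean inhibition across all tested compounds plus 3 SD, cut at about 9.5% in these data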;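 note: 0% = DMSO only and 100% = 100 µM cantharidin control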
PG9 Ab binder – binds the HIV-1 gp120 antibody PG9. TR-FRET gp120-PG9 antibody binding. inhibition, % at 6.7 µM. 0.43% of 360,000 active; in the data active = inhibition above about 8.5%
proKLK7 act – activators of human kallikrein-7 zymogen; purified proKLK7, EDANS-DABCYL substrate fluorescence; 100% is mature enzyme control, 0% vehicle; activation, % at 7 µM; 0.9% of 370,000 active; AID 652039;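 active = activation above the mean of all tested compounds plus 3 SD, computed per campaign excluding outliers beyond control limits, cut at about 13% in these data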
Target sequence (P49862 whole entry, looked up): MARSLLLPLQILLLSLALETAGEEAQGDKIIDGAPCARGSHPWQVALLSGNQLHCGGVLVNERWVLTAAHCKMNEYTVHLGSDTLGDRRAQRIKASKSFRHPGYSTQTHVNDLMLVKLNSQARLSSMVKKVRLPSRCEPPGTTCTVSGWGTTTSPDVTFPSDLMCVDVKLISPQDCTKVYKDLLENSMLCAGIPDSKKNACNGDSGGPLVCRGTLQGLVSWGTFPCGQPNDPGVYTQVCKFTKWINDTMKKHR
KLK7 act conf – confirmation of human kallikrein-7 zymogen activators. shares compounds with proKLK7 act. 68% of 3,200 active. AID 686949. purified proKLK7, EDANS-DABCYL substrate fluorescence; scaled: vehicle 0, mature enzyme 100. activation, % at 7 µM;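 active = activation, as change over the incubation, above the mean of all tested compounds plus 3 SD, cut at about 13% in these data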
EDANS-DABCYL int – fluorescence interference counter-screen for KLK7 activators; shares compounds with proKLK7 act; 80% of 3,200 active; AID 686952; EDANS-DABCYL substrate fluorescence interference, no enzyme, 4 h; solvent 0%, active enzyme control 100%; activation, % at 7 µM;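 active = activation above the all-compound mean plus 3 SD, ignoring values outside control-based bounds, cut at about 4.8% in these data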;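 note: value is the 4 h activation minus the activation read at time zero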
EDANS interf – counter-screen for kallikrein-7 activators: EDANS-DABCYL interference, dose response. EDANS-DABCYL peptide fluorescence interference, no enzyme. shares compounds with proKLK7 act. 20% of 250 active. EC50, µM;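 active = compounds that raise the fluorescence signal in this interference counterscreen, with EC50 at or below 10 µM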;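 note: intact quenched peptide substrate alone read at 355 nm excitation and 520 nm emission; signal is fluorescence gain from T0 to T4 after four hours at room temperature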
Active calls of the source: *; . = no result shown.

SMILES	JMJD2C inh	Rev-erbA mod	PP1 counter	PP5 inh	PG9 Ab binder	proKLK7 act	KLK7 act conf	EDANS-DABCYL int	others
COc1ccc(S(=O)(=O)Cc2ccc(C(=O)NCC(OC)OC)o2)cc1	7	-3	-5	-1	-3	0	.	.
CC(=O)OCCc1c2ccccc2c(CCCN(C)C)c2ccccc12	-4	7	2	2	-11	16*	-8	-7
CCOCCC(=O)Nc1ccc2c(c1)c(=O)n(C)n2CC=C(C)C	.	-2	.	.	0	26*	15*	17*
O=C(Nc1ccccc1-c1nnn(CC(=O)N2CCOCC2)n1)c1ccccc1F	1	-2	-7	2	-1	1	.	.
N#Cc1c(N)n(CCOC(=O)c2cccc([N+](=O)[O-])c2)c2nc3ccccc3nc12	-1	-6	6	5	-1	83*	91*	88*
C[C@H]1C(C(=O)N(C)C2CCCCC2)=Cc2c(n(-c3ccc(F)cc3)c(=O)n2CCCOc2ccccc2)C=C1c1ccccc1	.	6	.	.	0	-81	.	.
COCCNC(=O)Cc1c(C)c2cc3c(cc2oc1=O)OC(C)(C)CC3	3	4	.	.	0	13*	15*	10.0*	EDANS interf=>70
COCCn1c(N)c(S(=O)(=O)c2cccs2)c2nc3ccccc3nc21	55	-2	-9	6	1	56*	24*	26*
CN(C)CCCn1c(N)c(S(=O)(=O)c2ccccc2)c2nc3ccccc3nc21	-4	3	-2	-3	-2	69*	-35	-48
COCCn1c(N)c(C#N)c2nc3ccccc3nc21	4	-1	1	3	0	62*	60*	72*
N#Cc1c(N)n(CCc2ccc(F)cc2)c2nc3ccccc3nc12	5	-3	-1	3	-1	32*	-48	-68
O=C1c2cccc3cccc(c23)C(=O)N1OS(=O)(=O)c1ccc(Br)cc1	17	21	0	-1	-2	1	.	.
COc1ccc(N2CCc3c(C)nc4c(OC)cccc4c32)cc1	-34	7	3	-1	0	-1	.	.
COc1cc2c(cc1OC)C(c1ccccc1)N(Cc1ccc(S(=O)(=O)NC(=O)c3ccco3)cc1)CC2 (centres undefined)	.	1	.	.	1	29*	5	7.1*
COc1cc(C(=O)Nc2ccc(S(=O)(=O)N3CCCCC3C)cc2)cc(OC)c1OC (centres undefined)	2	-5	-2	1	0	0	.	.
Nc1c(C(=O)NCc2ccco2)c2nc3ccccc3nc2n1CCc1ccc(F)cc1	3	1	5	9	2	-29	.	.
COc1cc(NC(=O)c2cccs2)c(OC)cc1NC(=O)Nc1ccc(F)cc1	-1	5	.	.	-2	99*	71*	117*
Cc1cccc(C2Nc3ccccc3C(=O)N2c2ccc(F)cc2)n1 (centres undefined)	19	3	0	2	-4	28*	23*	21*
O=C(c1cccc(C(F)(F)F)c1)N1CCC(O)(CS(=O)(=O)Cc2ccccc2)CC1	-4	-6	0	4	1	0	.	.
COc1ccccc1C1C2=C(CC(C)(C)CC2=O)N(CC(=O)O)C2=C1C(=O)CC(C)(C)C2	-5	-2	0	0	-1	21*	30*	34*
COc1cc(NC(=O)COc2ccccc2Cl)ccc1NC(=O)c1cccs1	-2	-15	6	2	-1	63*	15*	8.8*	EDANS interf=8.6*
COc1ccc(N2C3=C(C(=O)CC(C)(C)C3)C(c3ccccc3OC)C3=C2CC(C)(C)CC3=O)cc1	6	4	2	3	1	22*	-27	-21
CC(=O)c1cc(C)ccc1OC(=O)c1cccc2nc(C)oc12	-5	0	-1	-4	-1	13*	2	1
Cc1nc2c(C)cccc2c2c1CCN2c1ccccc1F	-6	0	-1	1	1	157*	61*	69*
CC(C)CCCN1C(Nc2ccccc2)=NC[C@@H]1CC(C)C	-3	-1	-3	1	0	0	.	.
SMILES	JMJD2C inh	Rev-erbA mod	PP1 counter	PP5 inh	PG9 Ab binder	proKLK7 act	KLK7 act conf	EDANS-DABCYL int	others
O=C(Nc1nc2c(s1)CCc1ccccc1-2)c1cccs1	2	8	4	3	-1	14*	2	15*
O=C(Nc1nc2ccccc2n1CCOc1ccccc1)c1ccco1	-4	1	-2	3	-1	0	.	.
COC(=O)c1ccc(OCC(O)CN2CCc3cc(OC)c(OC)cc3C2c2ccccc2)cc1 (centres undefined)	-10	2	2	3	0	67*	4	0
O=C(CSc1nnc(-c2ccccc2)n1-c1ccccc1)NN=C/C=C\c1ccccc1[N+](=O)[O-]	.	-6	.	.	.	1	.	.
C#CCOc1ccc(C2C3=C(CC(C)(C)CC3=O)N(CC(=O)O)C3=C2C(=O)CC(C)(C)C3)cc1	8	4	-1	1	1	30*	68*	80*
COc1cc2c[n+](C)c3c4ccccc4ccc3c2cc1OC	.	-3	.	.	0	26*	10	16*
N#Cc1c(N)n(-c2cccc(O)c2)c2nc3ccccc3nc12	0	-6	5	2	1	117*	42*	47*
CC(C)N1CCCCC(NC(=O)c2ccccc2)C1=O (centres undefined)	.	1	.	.	.	0	.	.
COC(=O)C1=C(C)N(Cc2ccc(C(F)(F)F)cc2)C(=NCc2ccc3c(c2)OCO3)NC1c1ccccc1C(F)(F)F (centres undefined)	.	-1	.	.	-1	0	.	.
CNc1ccc(/C=C\CCCO)cn1	.	-7	.	.	-2	16*	15*	18*
COC(=O)c1cc(S(=O)(=O)N2CCN(c3cccc(C(F)(F)F)c3)CC2)cn1C	.	2	.	.	.	0	.	.
O=C1c2ccccc2NC(c2ccccn2)N1c1ccccc1F (centres undefined)	15	-4	0	0	-1	18*	22*	22*
C=C(C)Cn1c2ccc(NC(=O)CCOCC)cc2c(=O)n1C	.	-6	.	.	0	24*	19*	22*
COc1ccc(C2C3=C(CC(C)(C)CC3=O)N(C)C3=C2C(=O)CC(C)(C)C3)cc1	0	-5	-3	-2	0	35*	16*	25*
COCC(=O)N(Cc1cc2cc(C)ccc2[nH]c1=O)c1ccccc1	-8	3	0	1	0	0	.	.
c1ccc(Nc2nnc(-c3ccc4c(c3)OCO4)o2)cc1	.	-6	.	.	0	0	.	.

From PubChem
